Assay [1] has as its system Wnt5a (protein binding on small-molecule microarray). Put plainly: Wnt5a binders on small-molecule microarray, primary screen, biophysical, 635/667 nm fluorescence (AID 1142).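 Note: fluorescence read at 667 nm with signal to noise per printed feature.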 The following applies: 635 nm fluorescence, higher = more signal.
A short description of assay [2]: cell viability in Huh7 cells, primary screen, cytotoxicity control for HCV replication inhibitor project, CellTiter-Glo luminescence, basal, 48 h (AID 1143).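 Note: Huh7 hepatoma cells carrying a hepatitis C replication reporter with no stimulus; test concentration not given here.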 The following applies: Huh7 HCV replicon, higher = more signal, called active from +8 up or from −8 down.
Assay [3] is described as follows: P. aeruginosa biofilm formation inhibitors, primary screen, PAO1 strain, BacTiter-Glo luminescence, LB-PBS (AID 1144). Particulars: 12 h, higher = more signal.
Assay [4] is described as follows: CREB reporter modulators without forskolin, primary screen, cell-based, PC12, CRE-LacZ reporter, unstimulated (AID 1145). Particulars: no forskolin, luminescence, 4.5 h, higher = more signal, called active from +8 up or from −8 down.
A short description of assay [5]: CREB reporter modulators under forskolin, primary screen, cell-based, PC12, CRE-LacZ reporter, forskolin-stimulated (AID 1146).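 Note: PC12 cells with 6xCRE LacZ reporter stimulated by forskolin 10 µM; beta-galactosidase reporter signal reflecting CREB driven transcription.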 The following applies: luminescence, 4.5 h, higher = more signal, called active from +8 up or from −8 down.
Assay [6] has as its target Streptavidin (Streptomyces avidinii) (UniProt P22629). Put plainly: streptavidin binders on small-molecule microarray, primary screen, artefact control for SMM compound annotation, biophysical, 635/667 nm fluorescence (AID 1147).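 Note: signal reflects streptavidin binding to arrayed compounds as a control protein.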 The following applies: streptavidin binding, higher = more signal.
Assay [7] is described as follows: small-molecule binders of probe aInhba, primary screen, biochemical, small-molecule microarray, 635/667 nm fluorescence (AID 1148).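 Note: score merges 667nm spot fluorescence with signal-to-noise for antibody binding to printed compounds.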 Particulars: higher = more signal.
Assay [8] deals with Torsin-1A (Homo sapiens) (UniProt O14656). Put plainly: torsin A binders from cell lysate, primary screen, small-molecule microarray, wild-type, 635/667 nm (AID 1149). The following applies: COS7 hTOR1A-WT lysate, 635 nm fluorescence, higher = more signal.
Torsin-1A (Homo sapiens), sequence (O14656 whole entry, looked up): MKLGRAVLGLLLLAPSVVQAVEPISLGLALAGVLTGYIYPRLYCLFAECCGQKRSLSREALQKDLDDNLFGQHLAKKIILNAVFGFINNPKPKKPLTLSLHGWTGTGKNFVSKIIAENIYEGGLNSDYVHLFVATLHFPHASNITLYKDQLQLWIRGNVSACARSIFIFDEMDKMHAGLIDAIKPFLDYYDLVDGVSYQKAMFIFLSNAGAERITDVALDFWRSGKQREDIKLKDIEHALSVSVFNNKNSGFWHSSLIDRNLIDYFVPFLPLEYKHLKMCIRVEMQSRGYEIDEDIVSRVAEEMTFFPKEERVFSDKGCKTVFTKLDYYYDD
For assay [9] the target is unchanged. Put plainly: small-molecule binders of mutant TOR1A in lysate, primary screen, cell lysate, small-molecule microarray, COS7 lysate, 635/667 nm fluorescence (AID 1150).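 Note: score pools 667 nm emission and signal to noise measuring lysate protein binding.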 The following applies: COS7 hTOR1A mutant lysate, 635 nm fluorescence, higher = more signal.
Assay [10] has as its system Sonic hedgehog protein (Shh). Put plainly: small-molecule binders of Shh protein, primary screen, biochemical, small-molecule microarray, 635/667 nm fluorescence (AID 1151).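 Note: Shh protein binding to compounds spotted on small-molecule microarray slides; score combines spot fluorescence intensity with signal-to-noise across triplicate slides.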 The following applies: small-molecule microarray binding, 635 nm fluorescence; higher = more signal.
Assay [11] can be described thus: E. coli DRC41 culture turbidity changes, primary screen, E. coli filamentation inducer project, strain DRC41, OD650, 48 h (AID 1152).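 Note: E. coli MC1000 strain DRC41 lacking acrAB efflux pump and sulA.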 The following applies: E. coli DRC41 (acrAB sulA), higher = more signal, called active from +8 up or from −8 down.
The nature of assay [12]: small-molecule binders of probe aLefty1, primary screen, biochemical, small-molecule microarray, 635/667 nm fluorescence (AID 1153).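 Note: score merges spot fluorescence with signal-to-noise ratio from the scanned slide images.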 The following applies: higher = more signal.
The nature of assay [13]: PSAC antagonists in infected red cells, primary screen, cell-based, P. falciparum Indochina, OD700, 1 h (AID 1154). Particulars: P. falciparum Indochina infected RBC osmotic lysis, higher = more signal, called active from +8 up or from −8 down.
Assay [14] is described as follows: PSAC antagonists in infected red cells, primary screen, cell-based, P. falciparum Indochina, OD700, 2 h (AID 1155).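 Note: lysis reports solute entry through the parasite surface anion channel PSAC; channel blockers reduce lysis of infected cells.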 Particulars: P. falciparum Indochina infected erythrocytes, osmotic lysis OD700; higher = more signal, called active from +8 up or from −8 down.
The nature of assay [15]: osmotic lysis modulators in infected erythrocytes, primary screen, PSAC antagonist project, cell-based, P. falciparum Indochina, OD700, 3 h (AID 1156). Particulars: higher = more signal, called active from +8 up or from −8 down.
Assay [16] can be described thus: PSAC antagonists in infected red cells, primary screen, cell-based, P. falciparum Indochina, OD700, 18 h (AID 1157). Particulars: P. falciparum Indochina infected erythrocytes, osmotic lysis OD700, 18 h; higher = more signal, called active from +8 up or from −8 down.
Assay [17] is described as follows: modulators of S6 phosphorylation in cells, primary screen, cell-based, A549, cytoblot, luminescence, serum-stimulated (AID 1158).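 Note: serum-stimulated A549 lung adenocarcinoma cells; signal is phosphorylated S6 detected by cytoblot immunostaining with HRP secondary.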 Particulars: A549 phospho-S6 cytoblot, 5 h, higher = more signal.
The target in assay [18] is NADPH oxidase 2 (Homo sapiens) (UniProt P04839). Put plainly: NOX2-dependent H2O2 signal modulators, primary screen, NOX inhibitor project, cell-based, HEK293-NOX2, PMA-stimulated, Amplex Red fluorescence (AID 1159). Note: test concentration not given here. Particulars: 45 min, higher = more signal, called active from +8 up or from −8 down.
NADPH oxidase 2 (Homo sapiens), sequence (P04839 whole entry, looked up): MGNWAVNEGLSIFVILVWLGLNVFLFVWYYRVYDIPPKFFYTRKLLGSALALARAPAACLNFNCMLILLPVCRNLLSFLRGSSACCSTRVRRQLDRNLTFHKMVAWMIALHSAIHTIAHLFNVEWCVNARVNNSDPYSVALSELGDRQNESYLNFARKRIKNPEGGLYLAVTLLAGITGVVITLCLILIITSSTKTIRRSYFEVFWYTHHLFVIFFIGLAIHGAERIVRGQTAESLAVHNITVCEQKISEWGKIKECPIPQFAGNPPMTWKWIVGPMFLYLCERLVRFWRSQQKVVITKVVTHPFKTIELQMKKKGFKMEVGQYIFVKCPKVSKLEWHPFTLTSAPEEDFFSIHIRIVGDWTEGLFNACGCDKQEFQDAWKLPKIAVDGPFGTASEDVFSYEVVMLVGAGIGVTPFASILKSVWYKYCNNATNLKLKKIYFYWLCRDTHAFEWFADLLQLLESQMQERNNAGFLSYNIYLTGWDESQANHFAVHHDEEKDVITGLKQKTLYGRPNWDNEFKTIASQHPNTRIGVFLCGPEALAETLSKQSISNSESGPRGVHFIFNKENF
For assay [19], the target named is NADPH oxidase 4 (Homo sapiens) (UniProt Q9NPH5). Put plainly: NOX4-dependent H2O2 signal modulators, primary screen, NOX inhibitor project, cell-based, HEK293-NOX4, tetracycline-induced, Amplex Red fluorescence (AID 1160). The following applies: 45 min, higher = more signal, called active from +8 up or from −8 down.
NADPH oxidase 4 (Homo sapiens), sequence (Q9NPH5 whole entry, looked up): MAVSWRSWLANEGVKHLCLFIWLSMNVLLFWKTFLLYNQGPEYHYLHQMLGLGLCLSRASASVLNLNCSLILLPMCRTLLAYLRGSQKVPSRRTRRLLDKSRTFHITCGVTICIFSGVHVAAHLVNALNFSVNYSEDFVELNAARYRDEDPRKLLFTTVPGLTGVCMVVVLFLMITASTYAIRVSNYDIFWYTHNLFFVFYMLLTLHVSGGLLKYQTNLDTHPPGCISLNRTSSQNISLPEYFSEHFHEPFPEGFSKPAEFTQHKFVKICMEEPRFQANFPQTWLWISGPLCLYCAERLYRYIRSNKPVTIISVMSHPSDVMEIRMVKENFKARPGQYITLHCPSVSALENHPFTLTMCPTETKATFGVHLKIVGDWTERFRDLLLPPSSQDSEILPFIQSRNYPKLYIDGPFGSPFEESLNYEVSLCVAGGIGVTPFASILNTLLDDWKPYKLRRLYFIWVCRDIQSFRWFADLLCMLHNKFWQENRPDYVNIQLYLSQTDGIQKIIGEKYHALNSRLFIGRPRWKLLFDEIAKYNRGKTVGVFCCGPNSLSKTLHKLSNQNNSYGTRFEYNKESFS
In assay [20] the target is NADPH oxidase 5 (Homo sapiens) (UniProt Q96PH1). Put plainly: NOX5-dependent H2O2 signal modulators, primary screen, NOX inhibitor project, cell-based, HEK293-NOX5, Amplex Red fluorescence (AID 1161). The following applies: HEK293-NOX5, ionomycin, 45 min, higher = more signal.
NADPH oxidase 5 (Homo sapiens), sequence (Q96PH1 whole entry, looked up): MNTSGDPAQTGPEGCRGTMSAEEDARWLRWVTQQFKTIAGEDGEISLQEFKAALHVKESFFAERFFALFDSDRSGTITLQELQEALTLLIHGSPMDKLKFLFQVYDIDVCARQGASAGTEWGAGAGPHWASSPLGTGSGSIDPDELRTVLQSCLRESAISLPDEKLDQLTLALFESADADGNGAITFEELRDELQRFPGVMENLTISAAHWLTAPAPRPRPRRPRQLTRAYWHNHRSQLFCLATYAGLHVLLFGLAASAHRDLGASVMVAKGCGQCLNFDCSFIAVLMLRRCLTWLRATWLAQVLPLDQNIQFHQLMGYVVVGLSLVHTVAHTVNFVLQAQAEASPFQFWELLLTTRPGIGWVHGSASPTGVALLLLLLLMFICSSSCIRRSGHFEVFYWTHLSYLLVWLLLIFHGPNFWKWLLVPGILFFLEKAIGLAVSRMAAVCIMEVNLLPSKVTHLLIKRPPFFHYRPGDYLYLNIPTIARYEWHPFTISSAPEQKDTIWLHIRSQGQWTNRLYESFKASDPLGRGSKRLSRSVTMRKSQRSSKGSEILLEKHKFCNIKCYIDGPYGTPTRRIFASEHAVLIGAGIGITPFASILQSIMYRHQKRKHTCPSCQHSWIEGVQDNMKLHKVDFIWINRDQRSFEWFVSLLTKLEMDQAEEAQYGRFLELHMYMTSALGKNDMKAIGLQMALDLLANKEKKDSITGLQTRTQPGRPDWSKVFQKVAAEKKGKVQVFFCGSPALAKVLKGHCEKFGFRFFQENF

For 4 compounds, composite z-score and z-score results are on record in PubChem BioAssay.

Structures are written as SMILES. Activity calls are given as the source filed them. Unless noted, the rule behind the calls is not given here.

Streptavidin (Streptomyces avidinii), sequence (P22629 whole entry, looked up): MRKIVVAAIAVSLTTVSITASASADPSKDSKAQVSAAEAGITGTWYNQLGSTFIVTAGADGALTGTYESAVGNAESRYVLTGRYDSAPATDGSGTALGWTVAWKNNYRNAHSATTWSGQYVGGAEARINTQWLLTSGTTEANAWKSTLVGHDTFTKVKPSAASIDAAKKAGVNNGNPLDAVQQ

As to `COc1ccc([Si](C)(C)[C@H]2[C@H](CCO)O[C@@]3(C(=O)N(Cc4ccc(NC(=O)[C@H](C)O)cc4)c4ccccc43)[C@@H]2C)cc1`, the composite z-score in [1] is 0.185; in assay [6], 0.674; in assay [7], -0.0405; in the assay with Torsin-1A (Homo sapiens) [8], 0.189; in the assay with Torsin-1A (Homo sapiens) [9] it was 0.753; in assay [10], 0.785. In addition, the composite z-score in assay [12] is -0.0984. The z-score is -8.05 (active) in assay [2]; -0.159 (inactive) in [3]; 5 (inactive) in assay [4]; -1.71 (inactive) in [5]; 0.0546 (inactive) in assay [11]; 29.9 (active) in assay [13]. In addition, the z-score was 25.8 (active) in assay [14]; 2.52 (inactive) in [15]; 2.46 (inactive) in assay [16]; 1.27 in assay [17]; 0.25 (inactive) in assay [18]; 1.39 (inactive) in [19]. The same compound came in with a z-score in assay [20] of -0.66.

Take `COC(=O)[C@@]1(Cc2ccc(F)cc2)[C@H]2c3cc(C(=O)N4CCCC4)n(CCc4ccccn4)c3C[C@H]2CN1C(=O)c1ccccc1`: the composite z-score is -0.0942 in [1]; 0.478 in assay [6]; 0.0889 in assay [7]; -0.226 in the assay with Torsin-1A (Homo sapiens) [8]; 0.783 with Torsin-1A (Homo sapiens) [9]; 0.208 in [10]. The composite z-score in assay [12] stood at 0.413. Further, the z-score was -0.619 (inactive) in assay [2]; -0.237 (inactive) in [3]; 2.87 (inactive) in [4]; 0.245 (inactive) in [5]; -1.04 (inactive) in assay [11]; 1.8 (inactive) in assay [13]. For the same compound, the z-score in assay [14] was 0.408 (inactive); in assay [15], 0.394 (inactive); in [16] it was 0.446 (inactive); in assay [17], -0.697; in assay [18] it was 0.557 (inactive); in [19] it was -0.279 (inactive). In assay [20], this compound yielded a z-score of -0.188.

For `COC(=O)[C@@]1(Cc2ccc(F)cc2)[C@H]2c3cc(C(=O)N4CCCC4)n(Cc4ccccn4)c3C[C@H]2CN1C(=O)c1ccccc1`, the composite z-score in [1] was 0.739; in [6] it was 0.498; in assay [7] it was 0.522; in the assay with Torsin-1A (Homo sapiens) [8], -0.578; with Torsin-1A (Homo sapiens) [9], 0.738; in assay [10], -0.138. Besides, the composite z-score in assay [12] was 0.0479. The z-score in assay [2] was -1.56 (inactive); in assay [3], 0.261 (inactive); in assay [4], 0.966 (inactive); in assay [5], 1.35 (inactive); in assay [11], -1.9 (inactive); in assay [13] it was 2.2 (inactive). Moreover, the z-score is 0.404 (inactive) in assay [14]; 0.893 (inactive) in assay [15]; 0.987 (inactive) in [16]; 0.0347 in assay [17]; 0.553 (inactive) in assay [18]; -1.33 (inactive) in [19]. The z-score in assay [20] is -2.47.

With `CC(C)C(O)C1C=CC2C(=O)NC(=O)C2N1Nc1ccccn1` (stereo not given), the composite z-score is 0.122 in [1]; 0.0669 in assay [6]; -0.0421 in [7]; 0.238 with Torsin-1A (Homo sapiens) [8]; 0.407 with Torsin-1A (Homo sapiens) [9]; -0.212 in assay [10]. Besides, the composite z-score in assay [12] was found to be 0.134. The z-score in assay [2] was 0.813 (inactive); in assay [3] it was -0.248 (inactive); in assay [4] it was -0.143 (inactive); in assay [5], 0.219 (inactive); in [11] it was -0.668 (inactive); in assay [13] it was -0.292 (inactive). For the same compound, the z-score in [14] is 0.695 (inactive); in assay [15], -0.0484 (inactive); in assay [16] it was 0.826 (inactive); in assay [17] it was -0.846; in assay [18], -1.22 (inactive); in [19] it was -1.41 (inactive). Also, the z-score in assay [20] was -1.79.
